The results in this text go back to PubChem BioAssay (NCI).

“And” between values parts separate entries of the source, which are not always exact repeats. Equal values may be shown once. Compounds without any hit were thinned out: in the full panel of roughly 83,000, 20% have a hit.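 48-hour exposure, single concentration, 96-well plates; percent growth endpoint where 0 means no net growth. Active: below 10.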 More than one record can exist for a structure, and the calls need not agree. The source made the active and inactive calls.

For one assay, the system named is HOP-92 NSCLC. As to the kind of experiment: NCI-60 one-dose screen, 48 h (100 = growth as untreated, 0 = no growth, -100 = all killed). Particulars: 10 µM unless noted.
On to `COc1ccc(/C(C#N)=C/c2ccccn2)cc1`, for which the growth was 99.8% (inactive).
On the same count and under the same terms, the result for `O=C1OC2(c3ccccc31)c1ccc(O)c(O)c1Oc1c2ccc(O)c1O` reads 61.9% (inactive) and 120% (inactive); that for `CC(=O)Nc1cccc2c1CCCC2`, 96.5% (inactive) and 80.8% (inactive); that for `CN(C)c1ccc2nc3ccc(N)cc3[n+](-c3ccccc3)c2c1`, -3.42% (active) and 38.1% (inactive).
With `CCN(CC)CCOc1ccc(/C=N/Nc2nc3c([nH]2)c(=O)n(C)c(=O)n3C)cc1`, the growth is 94.6% (inactive).
`O=C1CCN(Cc2ccccc2)C(=S)N1`: the growth was 70.4% (inactive) and 92.4% (inactive).
The same measure, in the same setting: the result for `CC(C)Cc1ccc(C(C)C(=O)NCc2ccc(Cn3c(=O)sn(CCCI)c3=O)cc2)cc1` (configuration not stated) reads 73.6% (inactive) and -67.5% (active); that for `CCc1c(CC(=O)O)c2cc(C)ccc2n1Cc1ccc(Cl)cc1`, 88% (inactive) and 91.7% (inactive); that for `CNC(=O)c1ccc(C)c(-n2c(C)cc(OCc3ccc(F)cc3F)c(Br)c2=O)c1`, 64.3% (inactive) and 90.9% (inactive).
Turning to `O=[N+]([O-])c1ccc(-n2[nH]nnc2=S)cc1`, the growth was 102% (inactive).
As to `COC(=O)/C=C/c1cc(O)c2c(c1)C(C(=O)OC)C(c1ccc(O)c(O)c1)O2` (configuration not stated), the growth is 16.5% (inactive) and -0.331% (active).
Still for that read-out and setting: the figure for `COC(=O)c1nc(N)nc(C(=O)OC)c1C(=O)c1ccc(OC)cc1` is 106% (inactive) and 63.4% (inactive).
In the case of `COc1cc2c(c(OC)c1OC)-c1ccc(OC)c(=O)cc1[C@@H](NC(C)=O)CC2`, the growth is 57.9% (inactive) and 14% (inactive) and 2.37% (active).
As to `CN1CCN(c2ccc3nc(-c4c(N)c5c(F)cccc5[nH]c4=O)[nH]c3c2)CC1`, the growth is 43.9% (inactive) and 44.5% (inactive).
Still for that read-out and setting: the result for `NC(=S)NN=C1CCC(C2CCCCC2)CC1` (configuration not stated) reads 95.7% (inactive) and 92.3% (inactive); that for `c1ccc2cc(C[n+]3ccn(Cc4ccc5ccccc5n4)c3)ccc2c1`, -20.1% (active) and -5.22% (active); that for `CN(C)CCC(=O)c1ccc(Cl)cc1`, 86.4% (inactive) and 124% (inactive).
As for `Fc1ccccc1Nc1n[nH]c(=S)s1`, the growth was 100% (inactive).
On the same count and under the same terms, the result for `CCOc1ccc2cc(-c3nn(CC4CCN(C)CC4)c4ncnc(N)c34)ccc2c1` reads 69.1% (inactive) and 48.8% (inactive).
Still for that read-out and setting: the figure for `CC[N+](CC)(CC(=O)Nc1c(C)cccc1C)Cc1ccccc1` is 112% (inactive) and 90.7% (inactive); for `CC1=CCC2CC1C2(C)C` (configuration not stated) it is 75.5% (inactive) and 121% (inactive); for `CC1(C)[C@@H](OC(=O)CCC(=O)O)CC[C@]2(C)[C@H]3C(=O)C=C4[C@@H]5C[C@@](C)(C(=O)O)CC[C@]5(C)CC[C@@]4(C)[C@]3(C)CC[C@@H]12` it is 121% (inactive) and -74.4% (active).
As for `CCC(O)c1ccccc1` (configuration not stated), the growth was 117% (inactive) and 91.6% (inactive).
`CN(Cc1ccccc1)Cc1ccccc1`: the growth was 91.8% (inactive).
With `COc1ccc(-c2ncnc3c2ncn3C/C=C/CCl)cc1`, the growth is 37.9% (inactive) and 62.9% (inactive).
Take `NS(=O)(=O)c1cc2c(cc1Cl)NC(C(Cl)Cl)NS2(=O)=O` (configuration not stated): the growth is 96.3% (inactive).
Still for that read-out and setting: the figure for `O=Nc1ccc(O)cc1` is 90.4% (inactive) and 101% (inactive).
`COc1ccc2c(=O)cc(-c3ccccc3)[nH]c2c1`: the growth was 53.8% (inactive).
As to `O=CC(O)C(O)C(O)CO` (configuration not stated), the growth was 119% (inactive).
On to `CN(C)c1ccc(/C=C(\C#N)c2ccccc2)cc1`, for which the growth was 53.9% (inactive) and 39.5% (inactive) and 14% (inactive).
Regarding `OCCN1CCN(CCO)CC1`, the growth was 102% (inactive) and 85% (inactive) and 95.2% (inactive).
Turning to `CC1=C[C@H]2c3c(c(O)c(O)c4oc5cc(O)cc(O)c5c(=O)c34)[C@H](c3cc(O)c(O)c4oc5cc(O)cc(O)c5c(=O)c34)[C@H]2C(C)(C)C1`, the growth was -8.6% (active) and -43.8% (active).
Take `CCOc1ccc2c(S(=O)(=O)O)cccc2c1[N+](=O)[O-]`: the growth was 104% (inactive) and 78.3% (inactive).
As to `Nc1ccccc1Nc1ccccc1`, the growth is 136% (inactive).
Consider `Oc1ccccc1C=NCC1CCC(CN=Cc2ccccc2O)CC1` (configuration not stated), for which the growth was 104% (inactive).
Consider `Clc1ccc(NC(Nc2ccc(Cl)cc2)C(Cl)(Cl)Cl)cc1`, for which the growth is 105% (inactive).

Another assay has as its system NCI-H522 lung. The description is as above. Conditions: 10 µM unless noted.
With `COc1ccc(/C(C#N)=C/c2ccccn2)cc1`, the growth was 98.1% (inactive) and 103% (inactive).
As for `O=C1OC2(c3ccccc31)c1ccc(O)c(O)c1Oc1c2ccc(O)c1O`, the growth is 89.8% (inactive) and 84.1% (inactive).
Same read-out and setting: the figure for `CC(=O)Nc1cccc2c1CCCC2` is 68.7% (inactive) and 75.3% (inactive).
Same read-out and setting: the figure for `CN(C)c1ccc2nc3ccc(N)cc3[n+](-c3ccccc3)c2c1` is 14.1% (inactive); for `CCN(CC)CCOc1ccc(/C=N/Nc2nc3c([nH]2)c(=O)n(C)c(=O)n3C)cc1` it is 84.8% (inactive) and 93.3% (inactive).
Regarding `O=C1CCN(Cc2ccccc2)C(=S)N1`, the growth is 114% (inactive) and 95.1% (inactive).
Still for that read-out and setting: the result for `CC(C)Cc1ccc(C(C)C(=O)NCc2ccc(Cn3c(=O)sn(CCCI)c3=O)cc2)cc1` (configuration not stated) reads 69% (inactive) and -55.6% (active); that for `CCc1c(CC(=O)O)c2cc(C)ccc2n1Cc1ccc(Cl)cc1`, 85% (inactive) and 81.5% (inactive); that for `CNC(=O)c1ccc(C)c(-n2c(C)cc(OCc3ccc(F)cc3F)c(Br)c2=O)c1`, 52.3% (inactive) and 47.1% (inactive).
`O=[N+]([O-])c1ccc(-n2[nH]nnc2=S)cc1`: the growth is 91.3% (inactive).
As for `COC(=O)/C=C/c1cc(O)c2c(c1)C(C(=O)OC)C(c1ccc(O)c(O)c1)O2` (configuration not stated), the growth is 1.09% (active) and 0.933% (active).
For `COC(=O)c1nc(N)nc(C(=O)OC)c1C(=O)c1ccc(OC)cc1`, the growth is 100% (inactive) and 55.7% (inactive).
As for `COc1cc2c(c(OC)c1OC)-c1ccc(OC)c(=O)cc1[C@@H](NC(C)=O)CC2`, the growth was 15.4% (inactive) and -6.78% (active) and -64.2% (active).
On the same count and under the same terms, the result for `CN1CCN(c2ccc3nc(-c4c(N)c5c(F)cccc5[nH]c4=O)[nH]c3c2)CC1` reads 18.5% (inactive) and 53.8% (inactive); that for `NC(=S)NN=C1CCC(C2CCCCC2)CC1` (configuration not stated), 52.2% (inactive) and 47.2% (inactive); that for `c1ccc2cc(C[n+]3ccn(Cc4ccc5ccccc5n4)c3)ccc2c1`, -27.4% (active) and 6.58% (active).
Regarding `CN(C)CCC(=O)c1ccc(Cl)cc1`, the growth is 79.8% (inactive) and -84.6% (active).
For `Fc1ccccc1Nc1n[nH]c(=S)s1`, the growth was 108% (inactive).
Same read-out and setting: the figure for `CCOc1ccc2cc(-c3nn(CC4CCN(C)CC4)c4ncnc(N)c34)ccc2c1` is 87% (inactive) and 42.3% (inactive).
On to `CC[N+](CC)(CC(=O)Nc1c(C)cccc1C)Cc1ccccc1`, for which the growth was 92% (inactive).
Same read-out and setting: the result for `CC1=CCC2CC1C2(C)C` (configuration not stated) reads 92.9% (inactive) and 39.9% (inactive).
On the same count and under the same terms, the result for `CC1(C)[C@@H](OC(=O)CCC(=O)O)CC[C@]2(C)[C@H]3C(=O)C=C4[C@@H]5C[C@@](C)(C(=O)O)CC[C@]5(C)CC[C@@]4(C)[C@]3(C)CC[C@@H]12` reads 86.5% (inactive) and -40.5% (active); that for `CCC(O)c1ccccc1` (configuration not stated), 101% (inactive) and 86.4% (inactive); that for `CN(Cc1ccccc1)Cc1ccccc1`, 97.3% (inactive).
`COc1ccc(-c2ncnc3c2ncn3C/C=C/CCl)cc1`: the growth is 48.5% (inactive) and 55.5% (inactive).
Same read-out and setting: the result for `NS(=O)(=O)c1cc2c(cc1Cl)NC(C(Cl)Cl)NS2(=O)=O` (configuration not stated) reads 96.7% (inactive) and 104% (inactive).
`O=Nc1ccc(O)cc1`: the growth is 87.8% (inactive) and 78.5% (inactive).
Still for that read-out and setting: the result for `COc1ccc2c(=O)cc(-c3ccccc3)[nH]c2c1` reads -20% (active) and -68.2% (active); that for `O=CC(O)C(O)C(O)CO` (configuration not stated), 33.4% (inactive).
On the same count and under the same terms, the figure for `CN(C)c1ccc(/C=C(\C#N)c2ccccc2)cc1` is -50% (active) and 2.73% (active) and 5.2% (active).
Take `OCCN1CCN(CCO)CC1`: the growth is 98.6% (inactive) and 87.9% (inactive) and 108% (inactive).
Take `CC1=C[C@H]2c3c(c(O)c(O)c4oc5cc(O)cc(O)c5c(=O)c34)[C@H](c3cc(O)c(O)c4oc5cc(O)cc(O)c5c(=O)c34)[C@H]2C(C)(C)C1`: the growth was -50.7% (active) and -52.7% (active).
As for `CCOc1ccc2c(S(=O)(=O)O)cccc2c1[N+](=O)[O-]`, the growth is 99.7% (inactive) and 122% (inactive).
Regarding `Nc1ccccc1Nc1ccccc1`, the growth is 54% (inactive) and -2.1% (active).
For the compound `Oc1ccccc1C=NCC1CCC(CN=Cc2ccccc2O)CC1` (configuration not stated), the growth is 57.7% (inactive).
For `Clc1ccc(NC(Nc2ccc(Cl)cc2)C(Cl)(Cl)Cl)cc1`, the growth is 71.2% (inactive) and 72.1% (inactive).
